# D1 ag – Allosteric Agonists of the Human D1 Dopamine Receptor: qHTS; D(1A) dopamine receptor (Homo sapiens), P21728; HEK293 T-REx D1 cells, calcium flux, agonist mode; activation, % at 2 µM; hit rate 1% among 360,000; also: 0% is about no effect
# Target sequence (P21728 whole entry, looked up): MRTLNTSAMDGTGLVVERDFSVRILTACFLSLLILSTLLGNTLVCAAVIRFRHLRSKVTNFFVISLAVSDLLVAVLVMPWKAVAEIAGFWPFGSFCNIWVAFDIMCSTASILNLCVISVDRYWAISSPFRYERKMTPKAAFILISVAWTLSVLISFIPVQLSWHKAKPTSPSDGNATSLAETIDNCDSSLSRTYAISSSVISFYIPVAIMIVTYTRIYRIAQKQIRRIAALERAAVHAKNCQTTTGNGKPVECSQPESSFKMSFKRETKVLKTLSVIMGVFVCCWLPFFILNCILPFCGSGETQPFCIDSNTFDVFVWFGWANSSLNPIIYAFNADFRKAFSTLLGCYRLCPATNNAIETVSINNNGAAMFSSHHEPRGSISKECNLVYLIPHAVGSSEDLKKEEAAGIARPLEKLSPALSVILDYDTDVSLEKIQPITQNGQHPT
#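 Agonism was scored from calcium flux recorded over 180 s (1 read/s) after pintool compound addition, following a 10-cycle baseline. Cells were inducible force-coupled HEK293 TREx D1, plated overnight at 30 C and loaded with no-wash calcium dye.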
# D1 PAM – Potentiators of Human D1 Dopamine Receptor: qHTS. HEK293 TREx D1 cells, calcium flux, dopamine EC20 potentiation. hit rate 0.036% among 360,000. AID 504651, 2011. potentiation, % at 10 µM. D(1A) dopamine receptor (Homo sapiens), P21728; in the data active = potentiation above about 30%; also: 0% is about no effect
# TRHR PAM – qHTS for Small Molecule Agonists and Allosteric Enhancers of Human TRH Receptor: Primary Screen for Enhancers | enhancement, % at 2 µM | Thyrotropin-releasing hormone receptor (Homo sapiens), P34981 | TRHR cells, fluo-8 calcium fluorescence, EC20 TRH enhancement | hit rate 0.66% among 360,000 | AID 493056, 2011; in the data active = enhancement above about 30%; also: 0% is about no effect
#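 Enhancer read-out: after compound pinning and an initial kinetic agonist-mode read, an EC20 of TRH (10 nM final) was injected and fluo-8 calcium signal (Ex 480/Em 530) followed at 1 s/cycle for 100 cycles in TRHR-expressing cells.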
# TRHR agonist – qHTS for Small Molecule Agonists and Allosteric Enhancers of Human TRH Receptor: Primary Screen for Agonists. TRHR cells, calcium flux fluo-8, FDSS agonist mode. activation, % at 2 µM. hit rate 0.18% among 360,000; also: 0% is about no effect
#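 Fluo-8-loaded TRHR cells; 10 s baseline, compound added, kinetic Ca2+ fluorescence read 1/s, agonist mode.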
# D1 antagonist – Antagonist of Human D 1 Dopamine Receptor: qHTS | hit rate 3.2% among 360,000 | activity change, negative = inhibition, % at 10 µM | D(1A) dopamine receptor (Homo sapiens), P21728 | HEK293 TREx D1 cells, calcium flux, dopamine EC80; hits give low values; in the data active = activity change below about -30%; also: % is scaled to controls: 0 for no effect and ±100 for the full control effect
#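 After overnight tetracycline induction at 30 C, force-coupled D1 HEK293 cells took up a no-wash calcium dye at room temperature. Compounds were added and monitored 180 s, and the response to EC80 dopamine was then recorded.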
# An asterisk follows results filed as active; . = not tested or not shown. Compounds with a hit are over-represented: about 4.6% of the library has one in this group of screens. Rule as the data show it, unless noted: active = activation above about 30%; inactive = the rest.
SMILES,D1 ag,D1 PAM,TRHR PAM,TRHR agonist,D1 antagonist
CCN(CC)c1ccc(NC2=C(Cl)C(=O)c3ccccc3C2=O)cc1,1.3,-7.3,-17.9,-0.1,-38.7*
O=C(Nc1ccc(F)cc1)Nc1ccc2snnc2c1,48.5*,-4.3,-6.0,2.9,-30.6*
COc1ccc([C@H]2CC(=O)C=C(c3ccc(NC(C)=O)cc3)C2)cc1OC,0.4,-2.5,6.0,0.2,.
Fc1ccccc1Nc1c2c(nc3ccccc13)CCC2,2.7,-5.2,15.5,-2.0,-33.5*
Cc1ccc(C)c(NC(=O)Cn2c(=O)n(Cc3ccc4c(c3)OCO4)c(=O)c3ccccc32)c1,5.2,-0.3,-2.1,1.1,5.6
CCOC(=O)c1oc2ccc(S(=O)(=O)n3nc(-c4ccccc4)cc3N)cc2c1C,2.0,-2.6,-2.1,0.2,-34.0*
CCc1nc2nc(C)cc(Nc3ccc(OC)cc3)n2n1,-0.5,2.3,7.1,-1.2,-6.5
N#Cc1nc(Nc2cc(F)cc(F)c2)c2ncn(C3CCCC3)c2n1,2.6,3.1,1.7,0.9,1.2
O=C(O)c1cc(-c2ccc(/C=C3/SC(=S)N(Cc4ccccc4)C3=O)o2)ccc1Cl,7.1,-5.8,13.6,-0.6,3.8
CCOC(=O)c1ccc(NC(=O)Cn2ncc(Cl)c(Cl)c2=O)cc1,0.4,-3.4,1.4,0.1,-29.6
COc1cc(C2C(=O)N(C3CCCCC3)CC(=O)N2CCC2=CCCCC2)ccc1OC(C)C (configuration not stated),-2.6,-0.3,-3.3,0.3,-15.4
CC(=O)c1ccc(NC(=O)CN(C)S(=O)(=O)c2cc3c(cc2C)NC(=O)CO3)cc1,2.0,0.3,-4.3,0.3,3.0
CC(=O)Nc1cc(C(=O)N2CCOCC2)ccc1S(=O)(=O)c1ccc(C)cc1,0.6,1.7,1.4,0.3,-31.5*
CCOc1ccc(CNC(=O)CCC(=O)N2CC(C)Sc3ccccc32)cc1 (configuration not stated),-0.2,-1.2,-10.6,-0.1,0.9
O=C1CC(c2nc(-c3cccc(Cl)c3)no2)CN1c1ccc2c(c1)OCCO2 (configuration not stated),14.6,-1.4,1.6,0.8,-9.5
COc1ccc(Cl)cc1NC(=O)c1cc2nc(-c3ccc(C)cc3)cc(C(F)(F)F)n2n1,0.3,-0.9,3.9,3.2,15.1
S=C(NCc1ccc(Cl)cc1)Nc1ccncc1,26.5,-6.0,-12.2,0.1,-42.9*
Cc1ccc(CCNC(=O)c2cc3sccc3n2Cc2ccc(Cl)cc2)cc1,5.0,-3.4,14.6,1.1,-1.4
COc1cc(C(=O)N2CCCCCCC2)ccc1OC1CCN(C(C)=O)CC1,4.8,6.0,3.4,0.4,2.5
COc1ccccc1N1CCN(C(=O)CSc2nc3ccccc3nc2Cc2ccccc2)CC1,3.2,0.6,-2.9,0.1,-3.8
CCC(Cn1nnc2ccccc2c1=O)NC(=O)Nc1cc(Cl)ccc1OC (configuration not stated),3.0,-1.0,-22.9,-1.6,-5.2
OC1CCC(NC(=S)Nc2ccc(SC(F)F)cc2)CC1 (configuration not stated),4.0,-2.5,-3.0,-0.1,-8.8
CN1C(=O)/C(=C\c2cccc(OCc3ccccc3)c2)SC1=S,1.3,-2.8,4.3,0.5,-33.9*
Cn1nc(OCC(N)=O)ccc1=O,1.2,-2.2,1.5,0.1,-50.9*
Cc1cc(C)cc(N(CC(=O)NC2CCCCC2)C(=O)c2ccc(C)s2)c1,-0.2,-4.5,-5.8,-0.1,-33.3*
SMILES,D1 ag,D1 PAM,TRHR PAM,TRHR agonist,D1 antagonist
COc1cc(C2NC(=O)NC(c3ccccc3)=C2C(C)=O)cc(Cl)c1OCC(=O)O (configuration not stated),-2.2,2.0,32.7*,0.0,37.7
O=C(NCCc1c[nH]c2ccccc12)/C(=C\c1cccnc1)NC(=O)c1cccs1,2.9,1.9,2.8,-0.1,4.3
O=C(O)CN1C(=O)/C(=C/c2ccc(-c3cccc(Cl)c3)o2)SC1=S,5.0,10.1,32.0*,2.1,12.8
COc1ccc(OC(=O)c2nc(SCc3ccccc3F)ncc2Cl)cc1,11.4,2.1,0.7,2.4,-9.9
CSc1nc2c(c(=O)[nH]c(=O)n2C)n1Cc1ccccc1,5.2,0.6,31.0*,-0.3,1.5
Cc1ccc(NC(=O)c2ccc(CSc3nnc(C)s3)cc2)cc1,125.1*,35.4*,20.2,0.0,-10.5
O=C(CSc1nc(-c2ccccc2)[nH]c1-c1ccccc1)Nc1ccc2c(c1)OCO2,2.9,-4.9,-5.2,-0.9,-30.2*
O=C(CSCc1ccccc1Cl)NN=C1CCCCCC1,1.8,0.6,-3.0,-0.2,5.8
CCc1ccc(NC(=O)CSc2nnc(-c3nonc3NC(C)=O)n2-c2ccccc2)cc1,0.8,-0.1,-3.1,-0.1,0.7
Cc1ccc2ncc(C(=O)NC(C)c3ccccc3)c(=O)n2c1 (configuration not stated),0.0,-2.3,7.2,-0.5,-33.7*
CC(NC(=O)c1ccc2c(c1)CCN2S(=O)(=O)c1ccccc1)c1ccccc1 (configuration not stated),2.3,-1.6,14.4,0.1,-0.8
CC(=O)c1c(Cl)nc2cccc3c2c1-c1ccccc1C3=O,6.5,2.0,34.3*,-0.1,6.8
Cc1ccc(OCCNC(=O)C2CCCCC2)cc1,0.0,1.6,6.7,-0.9,10.0
COCCN(Cc1cc2cc(C)c(C)cc2nc1Cl)C(=O)Nc1ccccc1,1.3,-6.3,0.1,-1.1,0.4
O=C(Nc1csc([N+](=O)[O-])c1)Nc1c(Cl)cccc1Cl,8.8,-7.1,0.1,0.0,-44.9*
COc1ccccc1COC(=O)C(NC(=O)c1ccc(C)cc1)C(C)C (configuration not stated),4.4,-6.8,-16.8,-0.3,-32.0*
O=C(NNc1ccnc2cc(Cl)ccc12)C1CCCCC1,13.7,-4.0,2.2,-0.2,-32.1*
Cc1ccc(NS(=O)(=O)c2ccc3c(c2)CCN3C(=O)CCC(=O)O)cc1Cl,39.6*,-23.8,24.9,0.1,-0.4
Cc1ccc2nc3sc(C(=O)N4CCCc5ccccc54)c(N)c3cc2c1,36.4*,-1.1,-4.6,9.0,9.4
CN(C)c1ccc(/C=C(/C(=O)c2ccc(Cl)cc2Cl)n2cncn2)cc1,200.3*,-0.3,3.9,74.9*,-50.1*
CCCOC(=O)C1[C@H]2C(=O)N(Cc3ccco3)C[C@]23C=C[C@H]1O3 (some centres not stated),-0.7,-10.3,5.5,0.3,-61.5*
Cc1ccc(NC(=O)c2sc3nc4c(cc3c2N)CN(Cc2ccccc2)CC4)cc1,5.7,2.2,19.3,-0.4,7.9

# From PubChem BioAssay
